Results taken from PubChem BioAssay AID633 (Emory University Molecular Libraries Screening Center, 2007).
About 1,100 (1.3%) of roughly 86,000 compounds were called active.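 The calls were made as follows: active = compounds whose percent inhibition of the receptor-coactivator binding signal exceeds about 50% in the single-dose screen (limit read from the data); inactive = the rest.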 Only a selection was taken, and actives are over-represented in it overall.

These compounds were tested against Estrogen receptor beta (Homo sapiens) (UniProt Q92731) (assay: blockers of coactivator peptide binding to ERβ – biochemical, TR-FRET, ERβ LBD, SRC-1 peptide, primary screen (AID 633;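 also: 0% = receptor plus peptide wells without compound and 100% = peptide-only wells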)). Settings: TR-FRET ER-beta LBD / SRC1-Cy5 peptide binding; at 25.6 µM; active compounds read high; receptor agonist-loaded with 1 µM estradiol.
Estrogen receptor beta (Homo sapiens), sequence (Q92731 whole entry, looked up, the tested form may be a part): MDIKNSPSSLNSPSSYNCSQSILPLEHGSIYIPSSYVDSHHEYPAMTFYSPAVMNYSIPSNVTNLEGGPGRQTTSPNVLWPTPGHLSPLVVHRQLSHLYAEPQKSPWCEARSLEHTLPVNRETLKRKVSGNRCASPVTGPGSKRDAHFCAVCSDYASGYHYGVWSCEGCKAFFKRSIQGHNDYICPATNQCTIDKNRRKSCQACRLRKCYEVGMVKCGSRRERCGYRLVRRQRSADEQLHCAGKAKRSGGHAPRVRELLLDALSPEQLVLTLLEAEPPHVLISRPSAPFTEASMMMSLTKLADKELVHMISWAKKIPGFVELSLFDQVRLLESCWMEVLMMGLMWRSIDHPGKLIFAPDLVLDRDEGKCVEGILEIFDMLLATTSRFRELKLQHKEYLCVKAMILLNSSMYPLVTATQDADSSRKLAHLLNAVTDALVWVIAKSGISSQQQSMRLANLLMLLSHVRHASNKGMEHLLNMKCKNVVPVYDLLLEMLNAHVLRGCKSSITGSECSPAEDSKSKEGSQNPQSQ

Row | Compound | inhibition
1 | COC(=O)C1=C(C(=O)c2ccc(C)cc2)C(c2ccccc2)n2nnnc2N1 (stereo not drawn) | -1.03% (inactive)
2 | O/N=C1\CC2(Cc3nonc31)OCCO2 | 23% (inactive)
3 | COc1ccc(Cc2nnc(NS(=O)(=O)Cc3ccccc3)s2)cc1 | 39.9% (inactive)
4 | O=C(COC(=O)C12CC3CC(CC(C3)C1)C2)NCc1ccco1 | 13.8% (inactive)
5 | COC(=O)c1cccc(N(C(=O)c2ccco2)C(C(=O)NC2CCCC2)c2ccco2)c1 (stereo not drawn) | -14.4% (inactive)
6 | CC(=O)NC1(c2cccc(F)c2)CCN(CC(=O)NC(C)C)CC1 | -7.62% (inactive)
7 | Cc1cccc(C(=O)N2CCCN(C(=O)c3cccc(C)c3)CC2)c1 | -0.48% (inactive)
8 | O=C1CCCc2nn(-c3ccccc3)nc21 | -7.98% (inactive)
9 | O=C(NCc1ccccn1)c1cc2ccccc2oc1=O | -2.55% (inactive)
10 | O=C(Cc1ccc(-n2c(=O)c3sccc3n(Cc3ccc(F)cc3)c2=O)cc1)NCc1ccco1 | 21.4% (inactive)
11 | O=C(CN1CCCCCC1)N1c2ccccc2Sc2ccc(C(F)(F)F)cc21 | -7.5% (inactive)
12 | Cc1ccc(S(=O)(=O)NCc2cn3ccsc3n2)c(C)c1 | 0.6% (inactive)
13 | CCNCc1cc2cc(C)ccc2[nH]c1=O | -8.3% (inactive)
14 | O=C1CSC2=NCN(c3ccccc3)CN12 | -6.24% (inactive)
15 | O=C(Cn1nnc(-c2ccccc2)n1)NCc1ccc2c(c1)OCO2 | 9.19% (inactive)
16 | CCOc1ccc(Nc2oc(Cc3ccccc3)nc2C#N)cc1 | -1.53% (inactive)
17 | Oc1c(C(c2ccccn2)N2CCOCC2)ccc2cccnc12 (stereo not drawn) | 78.2% [fluorescence artefact?] (active)
18 | COc1ccc(CC(NC(C)=O)C(=O)N2CCN(C(=O)Nc3cccc(Cl)c3)CC2)cc1OC (stereo not drawn) | -8.98% (inactive)
19 | O=C(NCC(=O)N(Cc1cccs1)C(C(=O)NC1CCCCC1)c1ccco1)c1cccs1 (stereo not drawn) | 6.36% (inactive)
20 | CC(Oc1ccc(Cl)cc1)c1ccnn1S(C)(=O)=O (stereo not drawn) | -3% (inactive)
21 | c1ccc2[nH]c(NCCN3CCOCC3)nc2c1 | -3.02% (inactive)
22 | O=C(NCc1ccco1)c1cnn2c(C(F)(F)F)cc(-c3ccco3)nc12 | 5.47% (inactive)

Row | Compound | inhibition
23 | CCOC(=O)N1CCN(C(=O)CSc2ccc(Cl)cc2)CC1 | -0.13% (inactive)
24 | COc1cccc(-c2nn(C)c3sc(C(=O)N4CCN(c5ccccc5)CC4)cc23)c1 | 10.8% (inactive)
25 | O=C(CN(c1ccccc1)S(=O)(=O)c1ccc(Cl)cc1)Nc1ccccc1C(=O)N1CCCC1 | -2.12% (inactive)
26 | C=CCn1c(CC(=O)Nc2cccc(OC)c2)nnc1SCC(=O)NC1CCCCC1 | -1.41% (inactive)
27 | Cc1ccc(-n2ccc(=O)c(C(=O)O)n2)cc1 | -4.61% (inactive)
28 | O=C(c1cc2c(s1)CCC2)N1CCN(c2ccccc2)CC1 | 50.6% (active)
29 | CCOC(=O)c1sc(NC(=O)c2ccncc2)nc1C | -4.81% (inactive)
30 | O=C(NC1CCCC1)C(c1ccccn1)N(C(=O)c1csnn1)C1CCCC1 (stereo not drawn) | 3.18% (inactive)
31 | COc1ccc(N2C(=O)C3CCCN3C2c2cccc(OC)c2)cc1 (stereo not drawn) | -7% (inactive)
32 | COc1ccc(N2C(=O)C3CCCN3C2c2cc(OC)c(OC)cc2OC)cc1 (stereo not drawn) | 98.9% [fluorescence artefact?] (active)
33 | COC(=O)c1cnn2c(C(F)(F)F)cc(-c3ccco3)nc12 | 58.5% (active)
34 | COC(=O)c1cccc(NC(=O)CSc2nc(C)cc(=O)[nH]2)c1 | 50.1% [fluorescence artefact?] (active)
35 | CC1CCCC(NC(=O)CN2CCN(Cc3ccc(Cl)cc3)C2=O)C1C (stereo not drawn) | -3.92% (inactive)
36 | CCOc1cc(N2CCOCC2)c(OCC)cc1NC(=O)COc1cccc2cccnc12 | 61.6% [fluorescence artefact?] (active)
37 | Cc1coc2c(O)cc3c(c12)OC1(N2CCCCC2)C(=O)NCCCC31 (stereo not drawn) | 60.9% [fluorescence artefact?] (active)
38 | CCOc1ccc(C(O)Cc2nc3ccccc3n2C)cc1 (stereo not drawn) | -4.37% (inactive)
39 | COc1ccc(OC)c(Nc2nc(-c3ccc(O)c(O)c3)cs2)c1 | 67.8% [fluorescence artefact?] (active)
40 | Cc1[nH]n(-c2cccc(Cl)c2)c(=O)c1/C=N/n1c(C)nc2ccccc2c1=O | -3.58% (inactive)
41 | CC1=C(C(=O)Nc2ccccc2)C(c2ccco2)C(C#N)=C(SCC(N)=O)N1 (stereo not drawn) | -2.8% (inactive)
42 | COC(=O)c1[nH]c2ccccc2c1NC(=O)CN1CCCc2ccccc21 | 58.4% [fluorescence artefact?] (active)
43 | Cc1cc(O)cc(O)c1C(=O)Cc1cnn(-c2ccccc2)c1 | -7.76% (inactive)
44 | COc1ccc(Cl)cc1C(=O)Nc1ccc(N(C)C(C)=O)cc1 | 3.01% (inactive)

Row | Compound | inhibition
45 | Cc1nc2c(c(=O)n1Cc1ccco1)c1nc3ccccc3nc1n2Cc1ccccc1 | 59.7% [fluorescence artefact?] (active)
46 | CCOc1cccc(NC(=O)Cn2nc(-c3ccc4c(c3)OCCO4)ccc2=O)c1 | 0.68% (inactive)
47 | CCC(C)NC(=O)CSC1=Nc2ccccc2C2=NC(CCC(=O)NCc3ccco3)C(=O)N12 (stereo not drawn) | -5.03% (inactive)
48 | Cc1ccc(Cn2c(C)nc3c(c2=O)c2nc4ccccc4nc2n3Cc2ccco2)cc1 | 36% (inactive)
49 | O=C(Nc1ccccc1)c1ccc2c(c1)OCO2 | 35.7% (inactive)
50 | c1ccc(Nc2nc(N3CCOCC3)c3ccccc3n2)cc1 | -6.49% (inactive)
51 | Cc1ccc2nc(S(=O)(=O)O)[nH]c2c1 | 3.08% (inactive)
52 | COC(=O)c1c(NC(=O)CSc2nncs2)sc2c1CCCCC2 | 10.9% (inactive)
53 | COc1cc(OC)c(C(=O)NC2CCCCCC2)cc1OC | -3.66% (inactive)
54 | O=C(Cn1nnc(-c2ccc3c(c2)OCO3)n1)NCc1ccco1 | 50.1% (active)
55 | CCCn1c(=O)c2ccccc2n2c(SCC(=O)/C(C#N)=C(\C)N)nnc12 | 50.4% [fluorescence artefact?] (active)
56 | COCCCn1c(Cc2csc(Nc3cccc(Cl)c3)n2)nnc1SCC(=O)OC1CCCCC1 | 77.5% (active)
57 | Cc1cc(NC(=O)CSc2nc(C(C)C)nc3sc4c(c23)CCC(C)C4)no1 (stereo not drawn) | -5.67% (inactive)
58 | O=C(Nc1nnc(SCc2c(Cl)cccc2Cl)s1)C1CCCO1 (stereo not drawn) | -1.99% (inactive)
59 | CCOC(=O)C1CSC(CC(=O)Nc2ccc(OCC)cc2)C(=O)N1 (stereo not drawn) | -12.7% (inactive)
60 | CCCCc1nnc(NC(=O)CSc2nc(C)cc(=O)[nH]2)s1 | 27.8% (inactive)
61 | O=c1onc(-c2cccs2)n1Cc1ccccc1 | -0.76% (inactive)
62 | CC(C)(O)C(=O)NN(C(=O)c1ccccc1)c1cccc(Br)c1 | -3.36% (inactive)
63 | Cc1ccc(NC(=S)NC(NC(=O)Cc2cccc3ccccc23)C(Cl)(Cl)Cl)cc1 (stereo not drawn) | 40.2% (inactive)
64 | C=CCc1ccc(OCCOc2cccc(/C=N/n3cnnc3)c2)c(OC)c1 | -5.22% (inactive)
65 | CCOC(=O)Nc1sc(C(=O)N(C)C)c(C)c1C(=O)OCC | 4.28% (inactive)
66 | O=c1c2ccccc2nc(CSc2nnnn2-c2ccccc2)n1-c1ccccc1 | 61.2% [fluorescence artefact?] (active)

Row | Compound | inhibition
67 | CCOC(=O)CSc1nc2sc3c(c2c(=O)[nH]1)CC(C)(C)OC3 | -8.89% (inactive)
68 | COc1ccc(N2C(=O)C3CCCN3C2c2cccs2)cc1 (stereo not drawn) | -13.6% (inactive)
69 | Cc1ccc(-n2c(SCC(=O)NCc3ccc4c(c3)OCO4)nnc2-c2cccnc2)c(C)c1 | -8.68% (inactive)
70 | COc1ccccc1NC(=O)C1CCCN(c2cc(C)nc3ncnn23)C1 (stereo not drawn) | -2.37% (inactive)
71 | Cc1ccc(/C=N/NC(=O)Cn2nc(C)c(Br)c2C)o1 | -11.6% (inactive)
72 | Cc1ccc(SC(=O)COc2ccc(C)c(C)c2)cc1 | -2.52% (inactive)
73 | CC(CO)N1CCS(=O)(=O)CC1 (stereo not drawn) | -15% (inactive)
74 | O=C(NCc1ccco1)c1ccc(Cn2c(=O)c3sccc3n(Cc3ccc(F)cc3)c2=O)cc1 | 18.4% (inactive)
75 | CCC(=O)NC(Nc1nc2ccc(C)cc2s1)(C(=O)OC)C(F)(F)F (stereo not drawn) | 9.59% (inactive)
76 | CCOC(=O)N1CCN(C(=O)c2cc3c(ccc4ccccc43)oc2=O)CC1 | 23.4% (inactive)
77 | CC(C)c1nc2ccc(C(=O)O)cc2[nH]1 | 14.7% (inactive)
78 | N#Cc1c2c(c(N3CCN(CCO)CC3)n3c1nc1ccccc13)CCCC2 | -8.78% (inactive)
79 | CC(C)C(=O)NC(NC(=S)NC1CCS(=O)(=O)C1)C(Cl)(Cl)Cl (stereo not drawn) | 14.7% (inactive)
80 | CCN1CCc2c(C#N)c(NCc3ccccc3)nc(NCCO)c2C1 | -0.53% (inactive)
81 | C=CCn1c(SCCOc2ccc(OC)cc2)nnc1C(NC(=O)c1ccc(OC)cc1)C(C)C (stereo not drawn) | 6.7% (inactive)
82 | CCCCOc1ccc(C(=O)NCc2ccncc2)cc1 | 0.29% (inactive)
83 | Cc1cccc(-n2c(N)cc(=O)nc2SC(C)C(=O)NC2CCCCC2)c1 (stereo not drawn) | -5.73% (inactive)
84 | CC(C)CNC(=O)CC(c1ccccc1)c1c(O)ccc2ccccc12 (stereo not drawn) | -3.69% (inactive)
85 | Cc1cc(C)c(OCC(=O)N/N=C/c2ccco2)c(C)c1 | -10.7% (inactive)
86 | COC(=O)c1cc(NC(=O)C2C3C=CC(C3)C2C(=O)O)cc(C(=O)OC)c1 (stereo not drawn) | -3.6% (inactive)
87 | COc1ccc2[nH]c(=O)c(-c3noc(-c4ccc(F)cc4)n3)cc2c1 | 63.8% [fluorescence artefact?] (active)
88 | CN(C)[C@@H]1C(=O)C(C(N)=O)=C(O)[C@@]2(O)C(=O)C3=C(O)c4c(O)ccc(Cl)c4[C@@H](O)[C@H]3C[C@@H]12 | 91.5% [fluorescence artefact?] (active)
